In the library only some 10% were active in any assay of this set; here they are far more common.
3T3 cytotox: NIH 3T3 cell cytotoxicity; Potency, µM (top dose mostly 96.7 µM), inactives show at the top dose activity change, negative = cytotoxicity, actives largely listed as inhibitors; NIH 3T3 viability, CellTiter-Glo ATP luminescence, 48-72 h; 94,000 compounds, 4.3% hits; note: nearly all actives have a fitted effect of over 55% in size
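Luminescent ATP readout (CellTiter-Glo, 10 min RT) after 48 or 72 hr compound exposure of NIH 3T3 cells seeded at 400 cells/well in 1536-well format; quantitative HTS.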
hNpr1 antagonist: antagonists of human natriuretic peptide receptor Npr1 | P16066 | HEK293 hNpr1 GloSensor cGMP, ANP-stimulated luminescence | Potency, µM (highest dose often 46.3 µM), without a hit: top-dose activity change, negative = inhibition, most hits filed as inhibitors | 76,000 compounds, 1.6% hits | AID 1347048; calls by dose curve; note: nearly all actives have a fitted effect of over 60% in size
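HEK293 cells stably expressing human Npr1 and cGMP GloSensor pGS-40F, loaded 2 h with 2% GloSensor reagent, given compound 30 min at room temperature. Luminescence read before and 20 min after 0.1 nM hNppA.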
HEK cytotox: HEK 293 cell cytotoxicity; HEK 293 viability, ATP luminescence (CellTiter-Glo), 48-72 h; Potency, µM (top dose mostly 115 µM), inactives show at the top dose activity change, negative = cytotoxicity, actives largely listed as inhibitors; 94,000 compounds, 6.6% hits; note: nearly all actives have a fitted effect of over 60% in size
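HEK 293 seeded at 250 cells/well receive compound via pintool. After 48 or 72 hr at 37 degree Celsius, 5% CO2 and 95% humidity, CellTiter-Glo is dispensed and luminescence read following 10 min at room temperature.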
Luciferase inh: blocks purified firefly luciferase enzyme activity | P08659 | purified P. pyralis luciferase, luminescence, biochemical | Potency, µM (doses to about 115 µM), most hits filed as inhibitors | 76,000 compounds, 2.5% hits | AID 1347043; note: nearly all actives have a fitted effect of over 65% in size
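Luminescence read by CCD imager after adding enzyme (10nM final) to wells holding compound, titrated in qHTS. Substrates 10uM each D-luciferin and ATP; buffer 50mM Tris acetate pH 7.5, 10mM Mg acetate, Tween-20, BSA.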
GPT2 inh: GPT2 alanine aminotransferase inhibition; Q8TD30; Recombinant GPT2, coupled pyruvate oxidase/HRP Amplex Red fluorescence; Potency, µM (doses to about 57.7 µM), without a hit: at the highest dose activity change, negative = inhibition, hits mostly inhibitors; 100,000 compounds, 0.25% hits; note: nearly all actives have a fitted effect of over 60% in size
Target sequence (Q8TD30 whole entry, looked up): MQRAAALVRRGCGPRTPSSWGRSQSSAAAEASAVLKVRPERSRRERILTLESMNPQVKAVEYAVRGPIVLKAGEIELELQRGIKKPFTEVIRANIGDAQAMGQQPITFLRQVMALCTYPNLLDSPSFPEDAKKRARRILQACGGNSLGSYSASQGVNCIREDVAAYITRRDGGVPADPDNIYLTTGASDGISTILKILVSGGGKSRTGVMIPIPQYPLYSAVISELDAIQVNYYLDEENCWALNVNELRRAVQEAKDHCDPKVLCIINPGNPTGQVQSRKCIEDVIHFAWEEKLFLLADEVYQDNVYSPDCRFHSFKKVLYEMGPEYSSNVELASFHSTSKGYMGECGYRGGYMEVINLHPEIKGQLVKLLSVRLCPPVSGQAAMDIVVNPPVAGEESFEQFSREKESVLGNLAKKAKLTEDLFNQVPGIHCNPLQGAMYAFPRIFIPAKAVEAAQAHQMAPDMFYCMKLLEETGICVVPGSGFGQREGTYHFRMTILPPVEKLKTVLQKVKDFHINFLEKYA
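Fluorescence of coupled pyruvate oxidase/HRP/Amplex Red system (50uM Amplex, 30 min, dark) reports pyruvate formed by GPT2. Enzyme reaction: 10ng/uL GPT2, 2mM L-alanine, 250uM a-KG, 30 min room temperature, pH 7.5; 50uM AOA control.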
* marks the source's active call; other numbers are inactive results; i = inactive; ? = inconclusive; nt = no result shown; [ ] = another dose, or the depositor's remark. Unless noted, calls come from the whole dose curve; as a rule, active = well fitted curve in the direction sought with a large enough effect; inconclusive = small, poorly fitted or top-dose-only effect, or another doubt; inactive = no such curve, though single readings can be large; an effect the other way counts as inactive or inconclusive. % is set by controls: 0 for no effect and ±100 for the full control effect; potency is the fitted concentration of half-maximal effect.

SMILES | 3T3 cytotox | hNpr1 antagonist | HEK cytotox | Luciferase inh | GPT2 inh
COc1cc(OC)cc(C(=O)N2CCC(Cc3nc(-c4cccc(OC)c4)no3)CC2)c1 | ? | ? | 45µM* | i | i
COc1ccccc1-c1nnc2ccc(C(=O)NCC(C)C)cn12 | -14%[138 µM] | nt | 3%[172 µM] | nt | -7%[88.5 µM]
COc1ccc(-c2cc(N3CCN(C(=O)c4cc(F)ccc4Cl)CC3)n[nH]2)cc1 | ? | -6% | ? | i | i
O=C(NCc1cccc(Cl)c1)C1CN(C2CCCCC2)C(=O)N1 (stereo not drawn) | ? | nt | ? | nt | i
CC1Oc2ccc(NC(=O)Cc3ccc(F)cc3)cc2CN(CCc2ccc(F)cc2)C1=O (stereo not drawn) | ? | -9% | ? | i | 0%
O=C(Cc1cccc(Cl)c1)N1CCN(c2ccc3nnc(-c4ccccc4)n3n2)CC1 | ? | nt | 45µM* | nt | nt
O=C(C1CN(c2ccc(Cl)cc2)C(=O)N1)N1CCN(Cc2ccccc2)CC1 (stereo not drawn) | ? | 0% | 25µM* | i | ?
O=C(Nc1cccc(-c2ccc(N3CCOCC3)nn2)c1)Nc1cc(Cl)ccc1Cl | -17% | -19% | -15% | 1µM* | i
CCOC(=O)C1(Cc2ccccc2C(F)(F)F)CCN(C(C)Cc2cccc(C)n2)CC1 (stereo not drawn) | 28µM* | ? | 13µM* | i | 1%
O=C(NCCc1ccccc1)Nc1cccc(-c2nnc3n2CCCC3)c1 | -14% | -14% | ? | i | 4%
COc1ccc(Nc2n[nH]c(C(O)c3cccc(C(F)(F)F)c3)n2)cc1OC (stereo not drawn) | -22%[138 µM] | -24%[70.6 µM] | ? | i | ?
O=C1N(c2ccccc2)c2ccccc2C12CCN([S+](=O)([O-])c1ccccc1)C2 (stereo not drawn) | ? | nt | ? | nt | -21%
Cc1noc(C)c1-c1cc2cc(CN(C)C)oc2c(NCC(C)C)n1 | 50µM* | -13%[70.6 µM] | 71µM* | i | -13%[88.5 µM]
C[C@@H]1C(=O)O[C@H]2[C@H]1CC[C@@]1(C)Cc3sc(NC(=O)COc4ccccc4)nc3[C@@H](C)[C@H]21 | -23% | -30% | ? | i | -18%
CC(=O)Nc1cc(-c2cccnc2)nn1-c1ccccc1 | -4%[138 µM] | nt | -1%[172 µM] | nt | i
CN(Cc1ccccc1C(F)(F)F)C(=O)Nc1ccc(Cl)cc1 | 35µM* | -19%[70.6 µM] | ? | i | -9%[88.5 µM]
Cc1noc(C)c1[S+](=O)([O-])N1CCN(C(=O)c2nc3cccnc3n(CC(C)C)c2=O)CC1 | -7% | nt | -5% | nt | i
CSc1ccc(-c2cccc(CN3CCC(NC(=O)NC4CCCC4)CC3)c2)cc1 | -17% | nt | -9% | nt | nt
CCNC(=O)C1CCc2ncc(-c3ccsc3)n2C1 (stereo not drawn) | -4% | 0% | 2% | i | 4%
O=C(CC1CCCCC1)N1CCC2(CC1)CC(N(Cc1ccc(F)cc1)C1CC1)CCO2 (stereo not drawn) | ? | 3% | 50µM* | i | i
COCc1cc(C[C@@H]2C[C@H](NCc3cccnc3)C2(C)C)no1 | -16%[138 µM] | 0%[70.6 µM] | -17%[172 µM] | i | -4%[88.5 µM]
CN(C)CC1(O)CCC2(CCN(C(=O)Cn3c(=O)oc4ccccc43)CC2)CC1 | -10% | -1% | -5% | i | i
CC1(C(=O)N2CCN(c3ccccn3)CC2)CCc2cnc(NCc3ccccc3)nc21 (stereo not drawn) | ? | -8%[70.6 µM] | 100µM* | i | 2%[88.5 µM]
COc1ccc(CCNC(=O)c2ccc3nnc(C4CCCC4)n3c2)cc1 | ? | nt | ? | nt | i
Cc1noc(C)c1CN1CCNc2cc(-c3ccccc3)ncc2C1 | ? | 0%[70.6 µM] | ? | 63µM* | 3%[88.5 µM]
SMILES | 3T3 cytotox | hNpr1 antagonist | HEK cytotox | Luciferase inh | GPT2 inh
Cn1ncc2c(C(=O)N3CCC(c4ccccc4)CC3)cc(-c3ccccc3C(F)(F)F)nc21 | 28µM* | nt | 45µM* | nt | nt
COc1ccccc1-c1ccc(CN2CCCCC2C(=O)N2CCN(Cc3ccccc3)CC2)cc1 (stereo not drawn) | ? | nt | 32µM* | nt | i
CCC(=O)N1CCc2c(C(=O)NCc3cccnc3)cccc21 | i | -3% | -2% | i | i
CC1(C(=O)NC2CC2)CCc2cnc(Nc3ccccc3)nc21 (stereo not drawn) | 28µM* | ? | 40µM* | i | i
CCN1c2cc(C(=O)Nc3cccc4c3CCCC4)ccc2C(=O)N2CCCCCC21 (stereo not drawn) | ? | -5% | ? | i | i
O=C1Nc2ccccc2CC12CCN2Cc1cccc2ccccc12 (stereo not drawn) | 89µM* | -7%[70.6 µM] | ? | i | -4%[88.5 µM]
O=c1n(-c2cccc(Cl)c2)nc2n1CCN([S+](=O)([O-])c1cccs1)C2 | -13% | nt | -14% | nt | -8%
COc1cccc(Nc2csc(CN3CCCC(C)(NC(C)=O)C3)c2)c1 (stereo not drawn) | ? | -5%[70.6 µM] | ? | ? | i
Cn1cccc1CN1CCC2(CC1)CC(=O)N(c1ccccc1)c1ccccc1O2 | 40µM* | -23% | 22µM* | i | i
Cc1nc(CN2C[C@H](C(=O)Nc3cccc(Cl)c3)C[C@@H]2c2ccc(F)cc2)cs1 | 50µM* | ? | 50µM* | i | 3%[88.5 µM]
O=C(c1cc2n(n1)CC(c1ccc(Cl)cc1)OC2)N1CCCCC1 (stereo not drawn) | 40µM* | -25% | ? | i | 1%
O=C(c1ccc(Cl)nc1)N1CCC(C(=O)N2CCC(N3CCOC3=O)CC2)CC1 | -5% | nt | 3% | nt | i
O=C(Cc1ccsc1)Nc1cnc(-c2ccccc2)nc1 | ? | ? | ? | 5µM* | -8%
Cn1nccc1-c1ncc2c(n1)OCCN(Cc1ccccc1)C2=O | -25%[138 µM] | ? | ? | i | i
CCOC(=O)N1CCC(Nc2ccc(Cl)cc2N)CC1 | nt | nt | nt | nt | 8.9µM*
O=C(c1cc(Cl)ccc1F)N1CCC(Cc2nc(-c3cnccn3)no2)CC1 | ? | 0% | ? | i | i
CN(C)CCNC(=O)c1nc2nc(-c3ccccc3)c(-c3cccc(CO)c3)cc2n1C | ? | -1%[70.6 µM] | ? | i | i
CCn1c2c(c(=O)n1Cc1ccccc1)CCN(C(=O)c1cccc(C#N)c1)C2 | ? | -11%[70.6 µM] | 0%[172 µM] | i | i
CC(=O)N1CCN(c2nc3c(s2)CC(C(=O)Nc2cc(Cl)ccc2F)CC3)CC1 (stereo not drawn) | ? | -22% | 40µM* | i | i

High-throughput results deposited in PubChem BioAssay by National Center for Advancing Translational Sciences (NCATS).
